Results from PubChem BioAssay (EPA / NIEHS).
Active and inactive are the calls of the source. How the source made its calls: active means hit-call score of the fitted dose curve at least 0.9, where 1 is the maximum; inactive means score below 0.9.

Experiments:
[1] = ATG_ISRE_CIS: Attagene CIS-FACTORIAL HepG2 Assay for human Interferon Regulatory Factor 1 (IRF1) binding to an Interferon-Stimulated Response Element (ISRE) (AID 2282948); details: HepG2 ISRE cis-reporter (Attagene), mRNA transcription readout; actives raise or lower the signal
In short: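 Endogenous transcription factor activity read as reporter transcript abundance via RT-PCR and capillary electrophoresis. HepG2 cells transiently transfected, 24 h chemical exposure. Gain or loss fitted against DMSO baseline.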

[2] = ATG_M_06_CIS: Attagene CIS-FACTORIAL HepG2 Assay for M06 Transcription Factor (Internal Marker) (AID 2282950); details: HepG2 Attagene CIS-FACTORIAL M06 internal marker reporter; actives raise or lower the signal
In short: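 Fluorescence-labelled RT-PCR products from cis-promoter reporter units, cut with HpaI and resolved by capillary electrophoresis, give the signal. Cells are human HepG2, dosed for 24 h. Serves as background control, fitted relative to DMSO.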

[3] = target: Hypoxia-inducible factor 1-alpha (Homo sapiens) (UniProt Q16665); test: ATG_HIF1a_CIS: Attagene CIS-FACTORIAL HepG2 Assay for human Hypoxia Inducible Factor 1 (HIF1A) (AID 2282951); details: HepG2 Attagene cis-factorial HIF1a reporter transcription; actives raise or lower the signal
Hypoxia-inducible factor 1-alpha (Homo sapiens), sequence (Q16665 whole entry, looked up): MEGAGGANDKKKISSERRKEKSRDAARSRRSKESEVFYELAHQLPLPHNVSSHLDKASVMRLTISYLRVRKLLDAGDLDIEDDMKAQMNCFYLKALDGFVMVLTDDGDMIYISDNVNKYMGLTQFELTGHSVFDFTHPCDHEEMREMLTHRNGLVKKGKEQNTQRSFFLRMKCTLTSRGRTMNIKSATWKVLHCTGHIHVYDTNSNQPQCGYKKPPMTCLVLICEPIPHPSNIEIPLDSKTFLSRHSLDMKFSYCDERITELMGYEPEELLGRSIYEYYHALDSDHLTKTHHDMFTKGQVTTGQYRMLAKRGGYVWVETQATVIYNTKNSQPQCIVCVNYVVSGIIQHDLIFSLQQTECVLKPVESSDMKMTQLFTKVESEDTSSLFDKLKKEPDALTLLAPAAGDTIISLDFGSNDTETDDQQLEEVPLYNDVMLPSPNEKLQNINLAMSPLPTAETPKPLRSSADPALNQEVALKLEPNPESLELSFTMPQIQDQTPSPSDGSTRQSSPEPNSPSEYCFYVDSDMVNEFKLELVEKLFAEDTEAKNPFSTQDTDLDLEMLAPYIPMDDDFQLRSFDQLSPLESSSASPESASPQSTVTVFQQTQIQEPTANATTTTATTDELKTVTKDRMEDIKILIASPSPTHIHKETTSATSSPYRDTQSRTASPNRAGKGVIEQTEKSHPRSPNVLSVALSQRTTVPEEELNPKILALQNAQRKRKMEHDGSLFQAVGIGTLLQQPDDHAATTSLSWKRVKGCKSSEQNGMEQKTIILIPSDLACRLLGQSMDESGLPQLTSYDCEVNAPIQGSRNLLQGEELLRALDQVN
In short: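 Dosed 24 h, transfected HepG2 cells yielded total RNA whose reporter transcripts were RT-PCR-amplified and sized by capillary electrophoresis using fluorescent labelling; DMSO defined baseline, with gain and loss of signal both fitted.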

[4] = target: Hepatocyte nuclear factor 6 (Homo sapiens) (UniProt Q9UBC0); test: ATG_HNF6_CIS: Attagene CIS-FACTORIAL HepG2 Assay for human Hepatocyte Nuclear Factor 6 (HNF6) (AID 2282952); details: HepG2 Attagene cis-factorial HNF6 reporter transcription; actives raise or lower the signal
Hepatocyte nuclear factor 6 (Homo sapiens), sequence (Q9UBC0 whole entry, looked up, the tested form may be a part): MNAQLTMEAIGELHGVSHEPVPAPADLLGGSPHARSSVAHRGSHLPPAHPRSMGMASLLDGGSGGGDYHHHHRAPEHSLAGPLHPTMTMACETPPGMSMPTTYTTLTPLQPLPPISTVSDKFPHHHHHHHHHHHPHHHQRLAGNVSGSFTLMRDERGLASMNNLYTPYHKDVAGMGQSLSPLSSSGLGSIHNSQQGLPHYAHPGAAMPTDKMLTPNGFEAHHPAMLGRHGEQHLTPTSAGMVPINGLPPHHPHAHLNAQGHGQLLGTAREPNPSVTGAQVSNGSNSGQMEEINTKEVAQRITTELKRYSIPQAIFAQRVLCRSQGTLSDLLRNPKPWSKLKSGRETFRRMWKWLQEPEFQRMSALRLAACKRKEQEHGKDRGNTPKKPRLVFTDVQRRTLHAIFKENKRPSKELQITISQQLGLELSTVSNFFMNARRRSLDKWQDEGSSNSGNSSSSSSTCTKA
In short: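 Twenty-four-hour chemical treatment of reporter-transfected HepG2 cells precedes RNA isolation, DNase-treated reverse transcription and PCR of reporter sequences. Labelled fragments are sized by capillary electrophoresis and fitted bidirectionally versus DMSO.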

[5] = ATG_MRE_CIS: Attagene CIS-FACTORIAL HepG2 Assay for human Metal Responsive Element (MRE) (AID 2282954); details: HepG2 MRE cis-reporter transcription, Attagene multiplex; actives raise or lower the signal
In short: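 Measured here is mRNA induction from an MRE cis-element reporter in HepG2 after 24 h, quantified by fluorescence of labelled RT-PCR products on capillary electrophoresis; gain- and loss-of-signal fits use DMSO as baseline.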

[6] = target: Paired box protein Pax-6 (Homo sapiens) (UniProt P26367); test: ATG_Pax6_CIS: Attagene CIS-FACTORIAL HepG2 Assay for human Paired Box 6 (PAX6) (AID 2282956); details: HepG2 CIS-FACTORIAL PAX6 reporter transcription, RNA readout; actives raise or lower the signal
Paired box protein Pax-6 (Homo sapiens), sequence (P26367 whole entry, looked up): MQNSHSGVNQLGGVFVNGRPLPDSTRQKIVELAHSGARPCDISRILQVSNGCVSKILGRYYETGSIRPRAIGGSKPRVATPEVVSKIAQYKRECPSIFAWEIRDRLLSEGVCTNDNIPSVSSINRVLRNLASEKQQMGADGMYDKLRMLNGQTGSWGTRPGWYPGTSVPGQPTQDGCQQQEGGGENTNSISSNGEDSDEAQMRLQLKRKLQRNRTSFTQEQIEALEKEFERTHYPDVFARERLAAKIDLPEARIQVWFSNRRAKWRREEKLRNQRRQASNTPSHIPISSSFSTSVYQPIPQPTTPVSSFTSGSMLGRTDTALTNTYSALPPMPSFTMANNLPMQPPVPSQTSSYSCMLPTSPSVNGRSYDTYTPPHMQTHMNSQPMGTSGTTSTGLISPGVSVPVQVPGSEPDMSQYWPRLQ
In short: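 Read-out is reporter transcript level, measured by RT-PCR with fluorescent primer extension and capillary electrophoresis after 24 h dosing of transfected HepG2 cells. Activity in either direction fitted relative to DMSO control.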

[7] = ATG_PXRE_CIS: Attagene CIS-FACTORIAL HepG2 Assay for human Pregnane X Receptor Element (PXRE) (AID 2282957); details: HepG2 Attagene CIS-FACTORIAL PXRE reporter, mRNA; actives raise or lower the signal
In short: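 Bidirectional activity, baselined to DMSO, derived from reporter mRNA fluorescence (RT-PCR plus capillary electrophoresis) in HepG2 cells bearing cis-promoter reporter units, 24 h exposure.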

[8] = ATG_PPRE_CIS: Attagene CIS-FACTORIAL HepG2 Assay for human Peroxisome Proliferator-activated Response Element (PPRE) (AID 2282958); details: HepG2 PPRE cis-element reporter, Attagene transcription factor profiling; actives raise or lower the signal
In short: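 Measured endpoint: PPRE-controlled reporter mRNA, detected by RT-PCR and capillary electrophoresis fluorescence, from transiently transfected HepG2 cells 24 h after dosing. Curves fitted in both directions using DMSO baseline.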

[9] = ATG_RORE_CIS: Attagene CIS-FACTORIAL HepG2 Assay for human RAR-related Orphan Receptor Element (RORE) (AID 2282959); details: HepG2 Attagene cis-factorial RORE reporter, mRNA; actives raise or lower the signal
In short: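 Transiently transfected HepG2 reporter cells were treated 24 h. Reporter transcripts were detected by RT-PCR and capillary electrophoresis, with bidirectional fitting against DMSO.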

[10] = ATG_Sox_CIS: Attagene CIS-FACTORIAL HepG2 Assay for human SRY-box transcription factor (SOX) (AID 2282960); details: HepG2 Attagene cis-factorial SOX reporter, mRNA; actives raise or lower the signal
In short: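 Gain- or loss-of-signal endpoint, fitted bidirectionally with DMSO as negative control. Based on reporter mRNA from transfected HepG2 cells harvested 24 h post-treatment and quantified via RT-PCR and capillary electrophoresis.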

[11] = target: Transcription factor Sp1 (Homo sapiens) (UniProt P08047); test: ATG_Sp1_CIS: Attagene CIS-FACTORIAL HepG2 Assay for human Specificity Protein 1 (Sp1) (AID 2282961); details: HepG2 Sp1 cis-reporter transcription, actives raise or lower the signal
Transcription factor Sp1 (Homo sapiens), sequence (P08047 whole entry, looked up, the tested form may be a part): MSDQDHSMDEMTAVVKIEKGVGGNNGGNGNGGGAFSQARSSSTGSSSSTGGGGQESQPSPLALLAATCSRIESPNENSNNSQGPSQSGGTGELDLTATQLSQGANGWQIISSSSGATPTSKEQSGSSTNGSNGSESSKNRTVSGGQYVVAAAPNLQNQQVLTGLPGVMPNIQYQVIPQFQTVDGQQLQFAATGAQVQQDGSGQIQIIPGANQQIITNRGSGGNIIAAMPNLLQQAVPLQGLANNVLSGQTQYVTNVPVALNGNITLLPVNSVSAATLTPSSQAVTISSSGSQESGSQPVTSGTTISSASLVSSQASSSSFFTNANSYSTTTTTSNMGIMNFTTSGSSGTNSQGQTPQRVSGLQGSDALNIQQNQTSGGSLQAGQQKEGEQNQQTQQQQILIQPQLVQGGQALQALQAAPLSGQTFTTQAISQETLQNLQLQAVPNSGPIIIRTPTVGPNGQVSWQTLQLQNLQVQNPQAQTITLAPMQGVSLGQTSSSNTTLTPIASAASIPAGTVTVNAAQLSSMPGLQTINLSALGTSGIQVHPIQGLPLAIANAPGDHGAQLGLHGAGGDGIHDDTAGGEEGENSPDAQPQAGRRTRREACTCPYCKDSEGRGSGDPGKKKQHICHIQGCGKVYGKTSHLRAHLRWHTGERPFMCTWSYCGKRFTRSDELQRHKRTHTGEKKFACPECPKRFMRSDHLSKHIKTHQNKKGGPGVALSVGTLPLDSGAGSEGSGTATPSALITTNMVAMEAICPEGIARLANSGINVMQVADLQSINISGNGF
In short: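 Endpoint reflects endogenous Sp1 transcriptional activity, not an exogenous fusion protein: HepG2 cells with transfected cis-regulated reporters, 24 h dosing, RT-PCR/capillary electrophoresis mRNA read-out, DMSO-normalised bidirectional fit.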

[12] = ATG_SREBP_CIS: Attagene CIS-FACTORIAL HepG2 Assay for human Sterol Regulatory Element Binding (SREBP) (AID 2282962); details: HepG2 Attagene cis-factorial SREBP reporter, mRNA; actives raise or lower the signal
In short: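 Endogenous SREBP activity read as cis-element-driven reporter transcript in transiently transfected HepG2, 24 h post-dosing; quantified via RT-PCR plus capillary electrophoresis of fluorescent fragments. Gain or loss of signal fitted relative to DMSO baseline.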

[13] = target: Signal transducer and activator of transcription 3 (Homo sapiens) (UniProt P40763); test: ATG_STAT3_CIS: Attagene CIS-FACTORIAL HepG2 Assay for human Signal Transducer and Activator of Transcription 3 (STAT3) (AID 2282963); details: HepG2, Attagene cis-factorial STAT3 reporter transcription; actives raise or lower the signal
Signal transducer and activator of transcription 3 (Homo sapiens), sequence (P40763 whole entry, looked up, the tested form may be a part): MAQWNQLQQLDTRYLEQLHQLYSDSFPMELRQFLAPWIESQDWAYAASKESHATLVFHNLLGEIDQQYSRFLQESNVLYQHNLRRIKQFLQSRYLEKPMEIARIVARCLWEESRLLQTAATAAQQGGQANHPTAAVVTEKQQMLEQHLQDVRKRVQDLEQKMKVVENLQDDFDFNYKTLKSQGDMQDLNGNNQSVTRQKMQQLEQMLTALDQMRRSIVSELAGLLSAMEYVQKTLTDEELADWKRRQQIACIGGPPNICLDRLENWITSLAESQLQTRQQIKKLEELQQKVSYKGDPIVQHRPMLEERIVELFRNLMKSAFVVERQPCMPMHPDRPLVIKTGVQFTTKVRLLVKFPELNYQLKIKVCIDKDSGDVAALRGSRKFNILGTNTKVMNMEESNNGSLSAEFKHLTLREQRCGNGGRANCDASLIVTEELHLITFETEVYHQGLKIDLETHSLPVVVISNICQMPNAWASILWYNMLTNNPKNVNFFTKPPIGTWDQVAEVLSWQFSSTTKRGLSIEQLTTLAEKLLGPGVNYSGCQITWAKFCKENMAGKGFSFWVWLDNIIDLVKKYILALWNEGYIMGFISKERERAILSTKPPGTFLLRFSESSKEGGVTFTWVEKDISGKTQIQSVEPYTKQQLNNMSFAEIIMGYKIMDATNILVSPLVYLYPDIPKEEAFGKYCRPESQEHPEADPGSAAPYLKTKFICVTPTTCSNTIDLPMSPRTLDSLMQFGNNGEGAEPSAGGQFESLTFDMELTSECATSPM
In short: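 Fluorescence intensity of 6-FAM-labelled reporter fragments, separated by capillary electrophoresis after RT-PCR, gave the signal. Cells were HepG2 transfected with cis-element reporter units and treated 24 h; fitting was bidirectional relative to DMSO.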

[14] = ATG_TA_CIS: Attagene CIS-FACTORIAL HepG2 Assay for human TA Basal Promoter (AID 2282964); details: HepG2 Attagene CIS-factorial TA basal promoter reporter; actives raise or lower the signal
In short: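 Multiplexed mRNA reporter assay, HepG2, 24 h. Reporter cDNA amplified, 6-FAM primer-extended, HpaI-cut, CE-sized; DMSO = negative control and baseline.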

[15] = ATG_TCF_b_cat_CIS: Attagene CIS-FACTORIAL HepG2 Assay for human T-Cell-Factor with beta-catenin (TCF/b-cat) (AID 2282965); details: HepG2 TCF/beta-catenin cis-reporter transcription, actives raise or lower the signal
In short: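 HepG2 cells transiently transfected with cis-promoter-driven multiplexed reporter units; reporter mRNA measured 24 h after dosing by RT-PCR, FAM labelling, HpaI digestion and capillary electrophoresis. Bidirectional fitting relative to DMSO baseline.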

[16] = ATG_M_32_CIS: Attagene CIS-FACTORIAL HepG2 Assay for M32 Transcription Factor (Internal Marker) (AID 2282949); details: HepG2 Attagene cis-factorial M32 reporter, mRNA; actives raise or lower the signal;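 further: background control marker of the multiplexed CIS panel rather than a real target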
In short: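 HepG2 transfectants (cis-regulated reporter transcription units) dosed 24 h. Reporter mRNA by RT-PCR plus CE, analysed as gain or loss relative to DMSO.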

[17] = ATG_PBREM_CIS: Attagene CIS-FACTORIAL HepG2 Assay for human Phenobarbital-responsive Enhancer Module (PBREM) (AID 2282955); details: HepG2 PBREM cis-reporter, Attagene multiplexed transcription; actives raise or lower the signal
In short: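 Transfected liver-derived HepG2 cells exposed 24 h; PBREM reporter transcript quantified via RT-PCR and capillary electrophoresis, with activity in either direction referenced to DMSO.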

[18] = target: Heat shock factor protein 1 (Homo sapiens) (UniProt Q00613); test: ATG_HSE_CIS: Attagene CIS-FACTORIAL HepG2 Assay for human Heat Shock Transcription Factor 1 (HSE) (AID 2282953); details: HepG2 HSE cis-reporter, Attagene RNA transcription; actives raise or lower the signal
Heat shock factor protein 1 (Homo sapiens), sequence (Q00613 whole entry, looked up): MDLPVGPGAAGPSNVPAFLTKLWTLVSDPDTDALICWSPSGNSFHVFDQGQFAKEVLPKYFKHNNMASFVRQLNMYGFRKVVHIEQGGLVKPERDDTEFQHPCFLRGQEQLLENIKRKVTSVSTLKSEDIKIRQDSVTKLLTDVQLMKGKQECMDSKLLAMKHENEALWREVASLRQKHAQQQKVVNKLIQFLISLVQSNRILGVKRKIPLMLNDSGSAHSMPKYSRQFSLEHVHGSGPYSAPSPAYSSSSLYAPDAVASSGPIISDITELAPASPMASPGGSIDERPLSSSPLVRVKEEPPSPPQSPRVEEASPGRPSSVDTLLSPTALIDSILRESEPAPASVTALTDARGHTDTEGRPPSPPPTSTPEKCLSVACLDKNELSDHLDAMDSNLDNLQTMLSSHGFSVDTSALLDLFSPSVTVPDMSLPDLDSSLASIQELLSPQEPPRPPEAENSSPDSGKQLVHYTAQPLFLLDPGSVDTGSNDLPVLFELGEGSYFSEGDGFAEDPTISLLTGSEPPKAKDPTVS
In short: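 After a 24 h incubation with test chemical, transfected HepG2 cells were harvested for RNA; reporter transcripts were measured by RT-PCR and capillary electrophoresis. Values reflect gain or loss of signal relative to DMSO.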

Measured: AC50

COc1nc(C)nc(N)n1
not listed: [16] | [17] | [18]
inactive: all other assays above

CN1[C@@H]2CC(OC(=O)[C@H](CO)c3ccccc3)C[C@H]1[C@@H]1O[C@@H]12 (stereo partly drawn)
not listed: [3] | [4] | [7] | [12] | [18]
inactive: all other assays above

O=C(O)COCCN1CCN(C(c2ccccc2)c2ccc(Cl)cc2)CC1 (stereo not drawn)
not listed: [3] | [4] | [9] | [10]
inactive: all other assays above

CCCCCCCCCCCCN(CCCCCCCCCCCC)CCCCCCCCCCCC
not listed: [4] | [8] | [18]
inactive: all other assays above

CC(C)[C@@H]1CC[C@@H](C)CC1=O
active: [3] 38.4 µM
not listed: [8] | [13] | [16] | [17] | [18]
inactive: all other assays above

CCCC[n+]1ccccc1
not listed: [8] | [10] | [17] | [18]
inactive: all other assays above

CC(CN1c2ccccc2Sc2ccccc21)N(C)C (stereo not drawn)
active: [5] 40.7 µM | [6] 44 µM | [15] 33.4 µM
not listed: [3] | [7] | [8] | [18]
inactive: all other assays above

CSc1nc(NC2CC2)nc(NC(C)(C)C)n1
active: [5] 65.7 µM | [7] 0.911 µM | [15] 51.7 µM
not listed: [4] | [8] | [17]
inactive: all other assays above

CCCCCNCCCCC
active: [7] 59.4 µM
not listed: [16]
inactive: all other assays above

S=C(S)NCCNC(=S)S
not listed: [8] | [12] | [16] | [17]
inactive: all other assays above

COC(C)CCO (stereo not drawn)
active: [7] 26.6 µM | [15] 187 µM
not listed: [8] | [16]
inactive: all other assays above

CO[Si](C)(OC)c1ccccc1
active: [7] 2.95 µM
not listed: [12] | [17] | [18]
inactive: all other assays above

CN(C)C(=N)N=C(N)N
not listed: [4] | [9] | [12] | [17] | [18]
inactive: all other assays above

CCN(CC)CCOC(=O)c1ccc(N)cc1
active: [7] 45.9 µM
not listed: [3] | [4] | [8] | [9]
inactive: all other assays above

CNC[C@H](O)c1cccc(O)c1
active: [7] 34.2 µM
not listed: [8] | [9] | [13] | [17] | [18]
inactive: all other assays above

CC(C)(C)NC(N)=O
not listed: [4]
inactive: all other assays above

CC(=O)[O][Al][O]C(C)=O
not listed: [7] | [9] | [10] | [18]
inactive: all other assays above

Nc1nc2ccc([N+](=O)[O-])cc2s1
active: [1] 77.4 µM | [7] 19.8 µM | [8] 45.6 µM
not listed: [9] | [18]
inactive: all other assays above

CC1COc2ccccc2N1C(=O)C(Cl)Cl (stereo not drawn)
active: [1] 100 µM | [5] 62.1 µM | [6] 26.7 µM | [7] 26.6 µM
not listed: [9] | [10] | [16]
inactive: all other assays above

CCCCCCCCCCCCCCCCCC(=O)OCC(CC)CCCC (stereo not drawn)
not listed: [9] | [18]
inactive: all other assays above

CC(C)C[C@H]1C(=O)N2CCC[C@H]2[C@]2(O)O[C@](NC(=O)[C@@H]3C=C4c5cccc6[nH]c(Br)c(c56)C[C@H]4N(C)C3)(C(C)C)C(=O)N12
inactive: [16] | [2] | [4] | [18] | [10] | [12] | [13]
active: [1] 3.76 µM | [5] 2.16 µM | [17] 0.744 µM | [6] 4.02 µM | [7] 0.302 µM | [9] 1.9 µM | [11] 2.91 µM | [14] 3.09 µM | [15] 4.37 µM

CCCCCCCCCCCCCCCC(=O)OC[C@H](O)[C@H]1OC(=O)C(O)=C1O
active: [3] 131 µM | [18] 24.1 µM | [17] 71.7 µM | [7] 38.2 µM | [10] 150 µM | [12] 100 µM | [15] 168 µM
not listed: [9] | [13] | [16]
inactive: all other assays above

CC(C)C(C)(C)C(C)(C)C(C)(C)S
not listed: [7] | [17]
inactive: all other assays above

O=c1oc(=O)c2cc3c(=O)oc(=O)c3cc12
not listed: [18]
inactive: all other assays above

CCCc1ccccc1O
active: [7] 56 µM
not listed: [8] | [18]
inactive: all other assays above

CC(C)[C@H]1CC[C@@H](C)CC1=O
active: [7] 61.9 µM
not listed: [8] | [17] | [18]
inactive: all other assays above

OCCOc1cccc(OCCO)c1
not listed: [8] | [17] | [18]
inactive: all other assays above
